# From PubChem BioAssay (NCI)
# Compounds without any hit were thinned out: in the full panel of roughly 83,000, 20% have a hit.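 Step 1: grow cells in 96-well plates. Step 2: add test compound at a single concentration. Step 3: incubate 48 h. Step 4: record percent growth.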 Values without a mark were called inactive. Active and inactive are the calls of the source.
# Test system: IGROV1 ovarian
# Assay: NCI-60 one-dose screen, 48 h (100 = growth as untreated, 0 = no growth, -100 = all killed)
# Conditions: 10 µM unless noted
# Experimental: Growth inhibition of the IGROV1 human tumor cell line is measured as a screen for anti-cancer activity. Cells are grown in 96 well plates and exposed to the test compound for 48 hours. Compounds are tested at a single concentration, which is 10^-5 M for most compounds. The reported endpoint is percent growth (GI% or GIPRCNT), where numbers from 0 - 100% represent growth inhibition, and numbers from -100% - 0 represent cell death. For example, a value of 40 represents 60% growth inhibition. A value of 0 means no net growth occurred over the course of the experiment. A value of -40 indicates 40% of cells at the beginning of the experiment died by the end of the experiment. A value of -100 means all cells are dead at the end of the experiment.
# NCI-60 Human Tumor Cell Lines Screen was performed using the standard one-dose NCI protocol, which is described in more detail at https://dtp.cancer.gov/discovery_development/nci-60/default.htm.
# Compounds with GIPRCNT values below 10 were considered active. Activity score was based on GIPRCNT using the following formula: […]
# Score is 0 for GIPRCNT values of 100 or above, 50 for GIPRCNT values of 0, and 100 for GIPRCNT values of -100.
row,Structure (SMILES),growth
1,Oc1ccccc1/C=N/N=C\c1ccccc1Cl,70.3%
2,c1ccc(Nc2ccccn2)cc1,101%
3,O=C(O)CC1Cc2ccccc2C1C(=O)O (stereo not given),110%
4,Nc1ncn([C@@H]2O[C@H](CO)[C@@H](O)C2(F)F)c(=O)n1,56.8%
5,C#CCCCCCCC[C@@H]1OC(=O)[C@H]([C@@H](C)CC)NC(=O)[C@H]([C@@H](C)CC)NC(=O)CC(=O)[C@@H]1C,89.5%
6,COC(=O)[C@@H]1[C@H](O)[C@H](C)[C@H](O)[C@H](C)/C=C\C=C(C)C(=O)Nc2c(C)c(OC(C)=O)c3c(c2O)C(=O)C(C)=C2OCOC(=C23)C(C)=C[C@@](C)(O)[C@H](O)[C@@H](C)[C@H]1OC(C)=O,3.5% (active)
7,CCOc1ccccc1/C=N\N=C(N/N=C/c1ccccc1OCC)N/N=C/c1ccccc1OCC,21%
8,CCCCCc1ccnc(CC(=O)c2ccc(OC)cc2)c1,108%
9,COc1ccc2cn3c4ccc(O)cc4[nH]c(=O)c3c2c1,17.6%
10,O=[N+]([O-])c1ccc(-c2ncc(-c3ccc(O)cc3O)[nH]2)cc1,97.6%
11,O=Nc1ccc(O)c2ccccc12,2.08% (active)
12,COc1cccc(-c2cc(-c3cc4ccccc4oc3=O)nc(N)n2)c1,70%
13,N=C(N)N=Nc1ccc(NN=C(N)N)c2ccccc12,107%
14,C=C(NC(=O)[C@H](C(C)C)N(C)c1cccc2[nH]ccc12)C(=O)OC,111%
15,CCc1c(C)c2ccc(OCC(=O)N=Nc3c(O)[nH]c4ccccc34)c(C)c2oc1=O,7.99% (active)
16,CCCCCCCCCCCCCCCCNC(=O)Nc1ccc(C)c(NC(=O)NCCCCCCCCCCCCCCCC)c1,107%
17,CC(Br)c1nc2ccccc2cc1C(N)=O (stereo not given),108%
18,CCOC(=O)CCCCCCCCC(=O)OCC,105%
19,COC(=O)c1cc(Nc2ccc(O)c3c2C(=O)c2c([N+](=O)[O-])ccc(O)c2C3=O)cc(C(=O)OC)c1,85.9%
20,[2H]c1nc(=Nc2cc(NC(=O)C=C)c(N(C)CCN(C)C)cc2OC)[nH]c(-c2cn(C([2H])([2H])[2H])c3ccccc23)c1[2H],19.1%

row,Structure (SMILES),growth
1,COc1cc(C(=O)Nc2ccc(N(C)C)cc2)cc(OC)c1OC,93.7%
2,COc1ccccc1C(=O)Nc1cccc(-c2cc(=O)c3c(OC)c(OC)c(OC)cc3o2)c1,42.9%
3,O=C1/C(=C\c2cn(-c3nc(N4CCOCC4)nc(N4CCOCC4)n3)c3ccccc23)c2ccccc2N1c1c(Cl)cccc1Cl,36.2%
4,O=c1[nH]c2cc(O)ccc2n2cc3c(F)cccc3c12,16.9%
5,Cc1cc2cn3c4ccc(O)cc4nc(N)c3c2cc1C,3% (active)
6,CCCCCCCCCc1cc[n+](CC(=O)c2ccc([N+](=O)[O-])cc2)cc1,26.6%
7,CCN(CC)CCCC(C)Nc1c(C)cnc2cc(Cl)c(C)cc12 (stereo not given),96.3%
8,c1ccc2[nH]c(-c3ccc(OCCCCCOc4ccc(-c5nc6ccccc6[nH]5)cc4)cc3)nc2c1,38.3%
9,Cc1cc(CSc2ccc(Cl)cc2)ccc1N,86%
10,O=C1/C(=N\c2cc(=O)[nH]n2S(=O)(=O)c2ccccc2)Nc2ccccc21,100%
11,Brc1c(-c2ccncc2)nc2n1CCS2,0.69% (active)
12,O=C1NCCN1/N=C/c1c(Cl)nc2n1CCS2,84%
13,COc1ccc(Cn2cc3c(c2-c2ccccc2)CCc2cnoc2-3)cc1N,3.29% (active)
14,O=C(Nc1cccc(Cn2c(=O)[nH]c3ccc(Oc4ncccn4)cc3c2=O)c1)c1ccc(Cl)cc1,66.9%
15,COC(=O)C(Cc1cnc[nH]1)N1CC(=O)N2[C@@H](c3ccccc3)SC[C@H]2C1=O (stereo not given in full),116%
16,c1ccc(Nc2ncc3c(n2)-c2cccn2CC3)cc1,54.5%
17,CC1(C)N=C(N)N=C(N)N1c1cccc(CCCCOc2ccccc2)c1,26.6%
18,O=c1c2c(c3ccccc3n1-c1ccccc1)NC(=S)NC2c1ccc(Cl)cc1 (stereo not given),40.1%
19,COc1cc2ncnc(Nc3ccc4c(cnn4C(=O)Nc4ccccc4)c3)c2cc1OC,80.7%
20,C=CCN(C)C,104%
